# The list is not random: actives were taken first. Their share in the collection is about 1.8%.
# GLP-1R agonist: qHTS of GLP-1 Receptor Agonists. HEK293 GLP-1R CRE-luciferase, luminescence, 4-6 h; cells express a hypersensitive GLP-1R form. Potency, µM (series often up to 45.6 µM), inactives show at the highest dose activation, actives largely listed as activators. 0.007% of 380,000 active. AID 624172, 2012; further: % of control where 0% means no effect
# Target sequence (P43220 whole entry, looked up): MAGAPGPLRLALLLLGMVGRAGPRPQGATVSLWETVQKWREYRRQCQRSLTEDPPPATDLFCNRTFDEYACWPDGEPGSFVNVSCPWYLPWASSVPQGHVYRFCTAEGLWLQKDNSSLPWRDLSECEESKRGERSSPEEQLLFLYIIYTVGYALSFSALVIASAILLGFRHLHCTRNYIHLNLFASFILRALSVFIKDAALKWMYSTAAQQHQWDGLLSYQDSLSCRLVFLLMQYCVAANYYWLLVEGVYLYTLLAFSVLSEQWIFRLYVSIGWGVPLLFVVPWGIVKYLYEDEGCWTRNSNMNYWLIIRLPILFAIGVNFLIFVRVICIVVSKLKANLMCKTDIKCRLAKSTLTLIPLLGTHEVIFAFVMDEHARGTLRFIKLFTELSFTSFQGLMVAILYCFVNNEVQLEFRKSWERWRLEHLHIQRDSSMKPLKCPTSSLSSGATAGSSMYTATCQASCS
# Tb PGK inh: qHTS Assay to Find Inhibitors of Phosphoglycerate Kinase | Potency, µM (doses to about 57.5 µM), for the others: at the highest dose activity change, negative = inhibition, hits mostly inhibitors | PGK/GAPDH coupled, Kinase-Glo luminescence, 60 min | 0.043% of 380,000 active | Phosphoglycerate kinase, glycosomal (Trypanosoma brucei brucei), P07378; further: on the % scale 0 is the no-effect control and ±100 the full control effect; nearly all actives have a fitted effect of over 60% in size
#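 Luminescent ATP detection (Kinase-Glo Plus) follows a 60-minute room-temperature incubation, with wells lacking PGK as controls. Buffer: 100 mM TEA (pH 7.6), 5 mM MgCl2, 0.01% Tween-20. Coupling enzyme GAPDH (100 nM final) supplies unstable 1,3-BPG in-well.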
# Pin1 inh: qHTS Assay to Find Inhibitors of Pin1; 0.009% of 390,000 active; AID 504891, 2011; Potency, µM (doses to about 115 µM), for the others: top-dose activity, negative = inhibition, actives largely listed as inhibitors; Pin1 FP peptide displacement, HiFluor488, 10 min; Peptidyl-prolyl cis-trans isomerase NIMA-interacting 1 (Homo sapiens), Q13526; active means well fitted inhibition curve with a large enough effect in the polarisation, with a control signal flat, not every such curve was filed as active; inconclusive means small, poorly fitted or top-dose-only effect, or effect the other way, or a change in a side signal; inactive means no such curve, though single readings can be large or run the other way; the % refers to the polarisation; further: on the % scale 0 is the no-effect control and ±100 the full control effect
# Target sequence (Q13526 whole entry, looked up): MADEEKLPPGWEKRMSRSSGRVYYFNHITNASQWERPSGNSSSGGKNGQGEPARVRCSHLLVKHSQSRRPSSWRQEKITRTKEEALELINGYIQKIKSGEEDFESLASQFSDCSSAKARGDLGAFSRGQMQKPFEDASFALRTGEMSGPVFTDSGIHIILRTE
# Tb PFK inh: qHTS Assay to Find Inhibitors of T. brucei phosphofructokinase; 0.17% of 330,000 active; ATP-dependent 6-phosphofructokinase (Trypanosoma brucei brucei), O15648; T. brucei PFK, ADP-Glo luminescence; Potency, µM (series often up to 57.5 µM), for inactives: at the top dose activity, negative = inhibition, actives largely listed as inhibitors; AID 485367, 2010;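 further: 0% = uninhibited 1x PFK enzyme wells and -100% = no-enzyme wells; nearly all actives have a fitted effect of over 60% in size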
#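 In TEA buffer at pH 8.0 with 5 mM MgCl2, enzyme (1.25 nM) converted F6P (0.5 mM) and ATP (0.1 mM) for 45 min at room temperature. ADP product was read by luciferase luminescence.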
# GLP1R inv ag: qHTS of GLP-1 Receptor Inverse Agonists (Inhibition Mode). AID 624417, 2012. Glucagon-like peptide 1 receptor (Homo sapiens), P43220. 1.6% of 410,000 active. HEK293 GLP-1R CRE-luciferase, luminescence, 24 h; GLP-1R form is constitutively active. Potency, µM (highest dose often 38.3 µM), for the others: at the top dose activity change, negative = inhibition, most hits filed as inhibitors; further: on the % scale 0 is the no-effect control and ±100 the full control effect; nearly all actives have a fitted effect of over 55% in size
#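 Constitutively active GLP-1R drives a cAMP-responsive luciferase in stably transfected HEK293 cells; test compounds are added after overnight (12 h) attachment and left 24 hr, and signal loss in luminescence marks inhibition.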
# GLP1R cytotox: qHTS of GLP-1 Receptor Inverse Agonists: Cytotox Screen. HEK293 cAMP-luciferase reporter cells, luminescence, 24 h. Potency, µM (doses to about 38.3 µM), inactives show at the top dose activity change, negative = inhibition, most hits filed as inhibitors. 0.13% of 410,000 active. AID 624418, 2012;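 further: loss of luciferase light is scored as toxicity; on the % scale 0 is the no-effect control and ±100 the full control effect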
#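 To flag toxic compounds, the library was rerun on cells for 24 hr at 37 deg C and 5% CO2. Viability-linked luminescence was captured 12 min after adding luciferase detection reagent.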
# Active calls of the source: *; i = inactive; ? = inconclusive; . = no result shown; [ ] = dose if it differs, or a comment. Unless noted, the call rests on the fitted dose curve; in most records, active means well fitted curve in the direction sought with a large enough effect; inconclusive means small, poorly fitted or top-dose-only effect, or another doubt; inactive means no such curve, though single readings can be large; an effect the other way counts as inactive or inconclusive. Potency means the concentration at half of the fitted maximal effect.
SMILES,GLP-1R agonist,Tb PGK inh,Pin1 inh,Tb PFK inh,GLP1R inv ag,GLP1R cytotox
C[C@H]1CN([C@@H](C)CO)C(=O)Cc2cc(NC(=O)CCC(F)(F)F)ccc2O[C@H]1CN(C)Cc1ccc(C(F)(F)F)cc1,-3%,0%,7%,0%,10µM*,-11%
CC(C)(C)c1ccc(C(=O)CCC(=O)NCc2ccccc2)cc1,15%,-2%,41%,0%,7.9µM*,-20%
CN(C)CCNC(=O)c1cc2c(s1)-c1ccc(Cl)cc1SC2,-9%,-1%,1%,3%,13µM*,?
COc1cccc(NC(CNS(=O)(=O)c2ccc(Cl)cc2)c2ccccc2)c1 (stereo not given),.,.,2%,.,10µM*,?
Fc1ccc(/C=N/NC(=S)NCCc2ccccc2)cc1F,23%,-2%,-6%,5%,?,13µM*
Cc1onc(-c2ccc(Cl)cc2Cl)c1-c1csc(COc2ccccc2)n1,5%,-1%,4%,3%,2.8µM*,13%
COc1ccc(OC)c(C2=Nn3c(nnc3C3CCCCC3)SC2)c1,6%,-5%,2%,2%,59%,12%
CC(C)(C)NC(=O)NC(=O)CN1CCN(C(c2ccccc2)c2ccccc2)CC1,-1%,i,-9%,0%,5µM*,16%
Cc1ccc(C)c(C(=O)Cn2ncc(Cl)c(Cl)c2=O)c1,-29%,0%,2%,1%,0%,10µM*
Cc1onc(-c2ccccc2Cl)c1C(=O)Oc1cccc2cccnc12,7%,3%,7%,-5%,13µM*,?
CC1CCC/C=C/C(=O)c2c(O)cc(O)cc2CC(=O)O1 (stereo not given),-10%,-1%,-13%,0%,5µM*,?
O=C(Nc1ccc(OC(F)F)cc1)Nc1cccc(C(F)(F)F)c1,-5%,-10%,-1%,2%,4.5µM*,?
COc1ccc(N2CCN(C(=O)c3oc4ccccc4c3NC(=O)Cc3ccc(OC)c(OC)c3)CC2)cc1,-4%,-7%,3%,1%,-42%,-9%
Cc1cccc(CN2CCN(C(=O)c3cccc4ccccc34)CC2)c1,10%,-13%,1%,-4%,?,-12%
COc1cccc(C2=C(C(C)=O)Sc3nnc(C4CCCCC4)n3N2C(C)=O)c1,.,-4%,3%,.,10%,1%
O=[N+]([O-])/C=C\c1ccc(N2CCOCC2)cc1,-7%,-6%,-7%,.,11µM*,?
O=C1NNC(=O)C1c1ccccc1,-1%,i,-4%,0%,6%,0%
O=C(c1cc([N+](=O)[O-])ccc1N1CCCCC1)N1CCc2ccccc21,7%,-2%,-4%,15%,2µM*,?
COc1cccc(-c2csc(N3CCN(CC(=O)NNC(=O)c4ccc(Br)cc4)CC3)n2)c1,-3%,0%[11.5 µM],19%,-3%,11µM*,4%
NC(=O)c1nc(Nc2ccccc2)sc1NC(=O)c1ccccc1Br,.,-6%,20%,.,-12%,3%
OC(c1cccc(F)c1)c1ncc(-c2ccc(C(F)(F)F)cc2)[nH]1 (stereo not given),19%,.,.,.,?,-2%
C/C(CC(=O)Nc1ccc(C)c(Cl)c1)=N\NC(=O)c1ccncc1,6%,i,-4%,-11%,10µM*,11%
CC(=O)N1CCc2cc(Br)cc(S(=O)(=O)N3CCC(C)CC3)c21,.,8%,3%,.,2%,3%
CC1CCCCC1NCC(=O)Nc1ccccc1-c1ccccc1 (stereo not given),5%,i,-2%,-4%,4.5µM*,0%
Cc1cccc(C)c1N(CCCc1cccnc1)C(=O)[C@@H](C)N,3%,.,.,.,.,.
SMILES,GLP-1R agonist,Tb PGK inh,Pin1 inh,Tb PFK inh,GLP1R inv ag,GLP1R cytotox
CCn1cnc2c(Nc3cc(F)cc(F)c3)nc(C(=O)COc3c(F)c(F)cc(F)c3F)nc21,.,.,-12%,.,.,.
CCC1=NN(C(=O)COc2ccccc2C)C(O)(c2ccncc2)C1 (stereo not given),4%,-6%,4%,?,-1%,-27%
COc1ccccc1N1CCN(C(=O)CSc2nc3ccccc3nc2Cc2ccccc2)CC1,2%,-5%,25%,.,11µM*,-15%
NC(=O)c1cc[n+](CC2=C(C(=O)O)N3C(=O)[C@@H](NC(=O)C(c4ccccc4)S(=O)(=O)[O-])[C@H]3SC2)cc1 (stereo not given in full),-4%,1.1µM*,?,2%,4%,0%
COc1ccc(C2Nc3ccccc3C(=O)N2Cc2ccccc2)cc1COc1ccc(C#N)cc1 (stereo not given),.,.,15%,.,.,.
Cc1ccc(C)c(-c2[nH]ncc2CN2CCCC(CO)(Cc3ccccc3C)C2)c1 (stereo not given),8%,i,5%,0%,10µM*,?
Cc1ccc(NC(=O)COC(=O)c2csc3c2CCC(C)C3)cc1S(=O)(=O)N1CCCCC1 (stereo not given),-7%,2%,17%,-5%,-5%,3%
Cc1ccc2nc(CSc3nnc(NC(=O)C(C)C)s3)cc(=O)n2c1,.,8%,-3%,.,8%,-18%
CCc1ccc(CN2CCC(Oc3ccc(C(=O)N4CCCC4)cc3)CC2)cc1,-8%,-7%,-4%,4%,7.9µM*,?
O=C(NCc1ccc(F)cc1)c1ccccc1OCc1ccccc1,20%,-11%,1%,2%,10µM*,4%
CCN(Cc1ccccc1)Cc1c(O)ccc2c(=O)c(-c3ccccc3OC)c(C(F)(F)F)oc12,.,.,30%,.,?,-1%
Cc1ccc(S(=O)(=O)N2CCCC(C(=O)NCc3ccc4c(c3)OCO4)C2)cc1 (stereo not given),13%,-6%,4%,0%,?,-4%
Cc1ccc(OCCCn2c(C3CC(=O)N(c4cccc(Cl)c4)C3)nc3ccccc32)c(C)c1 (stereo not given),.,i,5%,.,?,1%
CCNC(=S)Nc1scc(-c2ccccc2)c1C(=O)OCC,0%,-3%,0%,-1%,?,10µM*
CCc1ccc(-n2c(SCc3cccc(F)c3)nc3[nH]ncc3c2=O)cc1,.,1%,4%,.,?,-6%
CC(C)NS(=O)(=O)c1ccc2nc(NC(=O)c3cncc(Br)c3)sc2c1,.,0%,2%,.,5%,0%
